Source: PubChem BioAssay AID651616 (The Scripps Research Institute Molecular Screening Center, 2012)
The whole screen tested about 5,600 compounds, of which about 4,400 (79%) were called active. Rule as the data show it: active = inhibition above about 27%; inactive = the rest. The set was probably picked from earlier hits. Not all results are given here.

These compounds were tested against Fructose-bisphosphate aldolase (Mycobacterium tuberculosis (strain ATCC 25618 / H37Rv)) (UniProt P9WQA3) (assay: M. tuberculosis aldolase blockers, biochemical, fluorescence, strain H37Rv, confirmation (AID 651616;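 also: 0% = vehicle wells and 100% = reference inhibitor wells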)). Conditions: purified M. tuberculosis FBA, fluorescence read-out, at 1 µM, stronger effect = higher value.
Fructose-bisphosphate aldolase (Mycobacterium tuberculosis (strain ATCC 25618 / H37Rv)), sequence (P9WQA3 whole entry, looked up): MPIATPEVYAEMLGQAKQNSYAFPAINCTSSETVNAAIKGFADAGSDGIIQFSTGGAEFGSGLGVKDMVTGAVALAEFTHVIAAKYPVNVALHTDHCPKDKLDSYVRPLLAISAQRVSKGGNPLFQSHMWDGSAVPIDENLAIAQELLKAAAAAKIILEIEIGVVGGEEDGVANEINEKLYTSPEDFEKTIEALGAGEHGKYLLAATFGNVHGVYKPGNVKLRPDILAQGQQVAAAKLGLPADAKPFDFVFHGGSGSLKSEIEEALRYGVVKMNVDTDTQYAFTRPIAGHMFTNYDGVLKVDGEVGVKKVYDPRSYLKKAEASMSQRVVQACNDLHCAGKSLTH

Row | SMILES | inhibition
1 | CCOC(=O)NN1C(=O)c2ccccc2NC1c1cccc(O)c1 (stereo not drawn) | 136% (active)
2 | COC(=O)c1c(-c2ccsc2)oc2ccc(-c3cc(OC)c(OC)c(OC)c3)cc12 | 2.75% (inactive)
3 | CCOc1ccc(-c2nnc(-c3ccco3)o2)cc1 | 106% (active)
4 | N#Cc1c(N)n(CCOC(=O)c2ccc(Cl)cc2)c2nc3ccccc3nc12 | 40.4% (active)
5 | CCNC(=S)Nc1ccc2c(c1)c(=O)n(C)n2Cc1ccc(Cl)cc1 | 3.5% (inactive)
6 | COc1ccc(NC(=O)CN(C)C(=O)c2cc(-c3ccc(C)o3)nc3ccccc23)cc1 | 79.1% (active)
7 | CCc1c(C)nc2cc(C)[nH]n2c1=O | 45.6% (active)
8 | CNc1nc(-c2ccccc2)cc(-c2ccccc2)n1 | 76.6% (active)
9 | c1ccc(Cc2c(-c3ccco3)nc3c4ccccc4ccn23)cc1 | 137% (active)
10 | C#Cc1cc(N2CCN(C(=O)c3ccoc3)CC2)n2nc(-c3cccc(Cl)c3)cc2n1 | 85.9% (active)
11 | Cc1cc(C)c2nc(-c3ccco3)cc(C(=O)O)c2c1 | 3.93% (inactive)
12 | O=C(Nc1nncs1)c1ccccc1NS(=O)(=O)c1cccs1 | 141% (active)
13 | O=c1oc2ccccc2cc1-c1cn(-c2ccccc2)c(=S)[nH]1 | 17.6% (inactive)
14 | O=C(Nc1ncc2c(n1)-c1ccccc1OC2)c1ccc(Cl)cc1 | 93.8% (active)
15 | O=C(NCc1cccc(Cl)c1)C1=CC=CN2CCS(=O)(=O)N=C12 | 11.8% (inactive)
16 | Cc1ccc(C2Nc3cccc4cccc(c34)N2)cc1 | 177% (active)
17 | Cc1c(OC(C)C(=O)N[C@@H](Cc2ccccc2)C(=O)O)ccc2c3c(c(=O)oc12)CCCC3 (stereo partly drawn) | 5.53% (inactive)
18 | CCOc1ccc2nc(Nc3nc4ccc(NC(C)=O)cc4s3)sc2c1 | 19% (inactive)
19 | COC(=O)c1noc(C)c1-c1ccnn1C(=O)c1ccc(Cl)cc1 | 57.6% (active)
20 | CCC(=O)Nc1c(S(=O)(=O)c2ccccc2)c2nc3ccccc3nc2n1Cc1ccccc1 | 173% (active)
21 | C=CCn1c(N)c(C(=O)OCC(C)C)c2nc3ccccc3nc21 | 73.3% (active)
22 | O=C(Nc1cccc2ccccc12)N1CCC2(CC1)OCCO2 | 124% (active)
23 | CCN(CC)CCCNC(=O)c1cc2c(=O)[nH]c3ccc(C)cc3c2s1 | 137% (active)
24 | Nc1ccccc1C(=O)NC1CCCCNC1=O (stereo not drawn) | 151% (active)

Row | SMILES | inhibition
25 | Cc1ccn2c(c1)nc(=O)c1cc(S(=O)(=O)N3CCC(C)CC3)ccc12 | 5.35% (inactive)
26 | Cc1cc(C)c(-c2c(O)c3ccccc3n(C)c2=O)c(C)c1 | 78.7% (active)
27 | CC1(C)CC(=O)c2cc(OCC(=O)NCC3CCCO3)ccc2O1 (stereo not drawn) | -1.83% (inactive)
28 | Oc1ccccc1C1=NN(c2ccccc2)C(c2ccccc2)C1 (stereo not drawn) | 107% (active)
29 | COc1cccc(NC(=O)CN(C)CC(=O)Nc2ccc3c(c2)CCC3)c1 | 89% (active)
30 | COc1cc(/C=C/c2ccc(/C=C/c3cc(OC)c(OC)c(OC)c3)cc2)cc(OC)c1OC | 27.4% (active)
31 | Cc1cc(C)c2nc3nc(C)cc(C)c3c(N)c2c1 | 41.1% (active)
32 | CN1c2ccc(C=O)c3c(C=O)ccc(c23)N(C)C1(C)C | 21.7% (inactive)
33 | O=C(Nc1ccc(-c2nnc(-c3ccccc3)o2)cc1)C1CCCO1 (stereo not drawn) | 1.4% (inactive)
34 | CCOc1ccc2nc(NCCNS(=O)(=O)c3ccccc3)c(C#N)cc2c1 | 19.6% (inactive)
35 | Cc1cc(C)c2c(n1)nn1c(-n3ccnc3)cc(C)nc21 | -3.81% (inactive)
36 | O=C(Nc1ccc2nccnc2c1)c1ccco1 | 692% [above what the read-out allows, likely interference] (active)
37 | Cn1nc(-c2ccc(Cl)cc2)c2cc(C(=O)NCc3ccco3)sc21 | 47.8% (active)
38 | COCCNc1nc(-n2nc(C)cc2C)nc2sc3c(c12)CCCC3 | 109% (active)
39 | O=C1C(=O)N(c2ccccc2)C(c2ccccc2)C1c1ccccc1 (stereo not drawn) | 13.8% (inactive)
40 | CC12CCC(C(=O)N3CCN(c4ncccn4)CC3)(c3nc4ccccc4nc31)C2(C)C (stereo not drawn) | 195% (active)
41 | O=C(c1cc(-c2ccc(Cl)s2)nc2ccccc12)N1CCOCC1 | 111% (active)
42 | CCCCN(CCCC)CC(O)Cn1c2ccccc2c(=O)c2ccccc21 (stereo not drawn) | 113% (active)
43 | COc1ccc(NC(=O)N2CCC(Cc3ccccc3)CC2)cc1 | 40.8% (active)
44 | CCOc1c2ccc(C(=O)NCc3ccc(OC(F)(F)F)cc3)cc2nn1C | 106% (active)
45 | CCOC(=O)c1c(-c2ccccc2)oc2ccc(OCC(=O)NN)cc12 | 108% (active)
46 | CCCn1nc2cc(C(=O)NCc3ccccc3)ccc2c1OCC | -3.79% (inactive)
47 | Cc1cc(S(=O)(=O)c2cc3ccc(O)c(C)c3oc2=O)ccc1F | 44.7% (active)
48 | Oc1ccc(Br)cc1C=Nc1ccc2[nH]ncc2c1 | 79.1% (active)

Row | SMILES | inhibition
49 | COCCN(CCOC)c1nc(N)c2c(N)nc3c(c2c1C#N)CC(=O)N3Cc1ccc(Cl)cc1 | 89.8% (active)
50 | CCCCOc1ccc(-c2nnc(-c3ccco3)o2)cc1 | 174% (active)
51 | CN(CCOc1ccccc1)C(=O)c1cc(-c2ccco2)nc2ccccc12 | 5.04% (inactive)
52 | CN1CCN(CCCNC(=O)c2ccc(/C=C3\Oc4ccccc4N(Cc4ccc(Cl)cc4)C3=O)cc2)CC1 | -4.52% (inactive)
53 | CN(C)c1ccc(/C=N/NC(=O)C(O)c2ccc(Br)cc2)cc1 (stereo not drawn) | 72.9% (active)
54 | CCOc1ccccc1C1CC(c2ccccc2)Nc2nc(N)nn21 (stereo not drawn) | 185% (active)
55 | CS(=O)(=O)Nc1ccc(C2=NN(S(C)(=O)=O)C(c3cccs3)C2)cc1 (stereo not drawn) | 2.17% (inactive)
56 | COc1ccc(-c2cn3ccc(C)cc3n2)cc1 | 4.46% (inactive)
57 | Cc1cc(=O)oc2c3c(cc(OCC(=O)NCC(O)c4ccccc4)c12)OC(C)(C)CC3 (stereo not drawn) | 62% (active)
58 | CN1C(=O)c2ccc(NC(=O)c3c(F)c(F)c(F)c(F)c3F)cc2C1=O | 822% [above what the read-out allows, likely interference] (active)
59 | Cc1cc(=O)oc2c1ccc1ccccc12 | 88.8% (active)
60 | Cc1cnc(C(=O)OCC(=O)N2CCc3ccccc32)cn1 | 108% (active)
61 | COc1ccc(C2C3=C(CCCC3=O)N(CC(=O)O)C3=C2C(=O)CCC3)cc1 | 128% (active)
62 | CN(C)S(=O)(=O)c1ccc(N/C=C(\[N+](=O)[O-])S(=O)(=O)c2ccccc2)cc1 | 2.34% (inactive)
63 | Fc1ccc(COc2cccc(-c3n[nH]c(=S)o3)c2)cc1 | 169% (active)
64 | CN(CCc1ccccn1)S(=O)(=O)c1ccc2c3c(cccc13)C(=O)N2 | 130% (active)
65 | CC(=O)N1CCN(C(=O)c2cc(-c3ccc(Cl)s3)nc3ccccc23)CC1 | 12.6% (inactive)
66 | CCCCC(NS(=O)(=O)c1ccc(C)cc1)C(=O)Oc1ccc2c3c(c(=O)oc2c1)CCC3 (stereo not drawn) | 81.2% (active)
67 | COc1ccc(C2NC(=O)c3ccccc3N2)cc1 (stereo not drawn) | 146% (active)
68 | Cc1ccc(S(=O)(=O)N2C[C@@H](C)[C@]3(C2)[C@H](O)[C@H](OC(=O)NCc2ccccc2)C[C@H]2C(=O)N(c4ccccc4)C(=O)[C@H]23)cc1 | 9.3% (inactive)
69 | CCCN(C(=O)CSc1nnc(N)s1)c1c(N)n(Cc2ccccc2)c(=O)[nH]c1=O | 59.2% (active)
70 | COc1ccc(C2CC(c3cccs3)=NN2c2ccccc2)cc1 (stereo not drawn) | 38.9% (active)
71 | COCCCNC(=S)NCCNc1nc2cc(C)c(C)cc2cc1C#N | 91.5% (active)
72 | CCOC(=O)Cn1c(=O)n(Cc2ccc(OC)cc2)c(=O)c2cccnc21 | 852% [above what the read-out allows, likely interference] (active)

Row | SMILES | inhibition
73 | Cc1nc2c(-c3ccccc3)c(C)[nH]n2c(=O)c1Cl | 105% (active)
74 | COCC(C)OC(=O)c1c(N)n(CCCN2CCOCC2)c2nc3ccccc3nc12 (stereo not drawn) | -0.37% (inactive)
75 | Nc1ccccc1-c1nc2ccncc2[nH]1 | 3.13% (inactive)
76 | COc1ccc2[nH]c3c(=O)n(Cc4ccco4)cnc3c2c1 | 8.42% (inactive)
77 | CCc1c(C)nc2cc(-c3cccs3)[nH]n2c1=O | 26.8% (inactive)
78 | Brc1cnc2ccccc2c1N1CCCCC1 | 83.3% (active)
79 | CCc1ccc(-c2cc(C(=O)NCc3ccco3)c3ccccc3n2)s1 | -6.79% (inactive)
80 | Cc1cc(C)c2c(NC(=O)C3CC3)nn(C)c2n1 | 87.2% (active)
81 | COc1ccc(-c2cc(C(=O)N(C)Cc3ccccc3)c3ccccc3n2)cc1 | -2.17% (inactive)
82 | COCc1cc(=O)oc2cc(NS(=O)(=O)c3ccc(C)cc3)ccc12 | 62.7% (active)
83 | CC(C)C1Nc2c(C(=O)O)cccc2C(Nc2ccccc2C(=O)O)C1(C)C (stereo not drawn) | 95.8% (active)
84 | CCOC(=O)c1[nH]c2ccc(OC)cc2c1NC(=O)CCN1CCN(Cc2ccccc2)CC1 | 3.58% (inactive)
85 | CC[C@@H](C)[C@H](NC(=O)CCc1c(C)c2cc3c4c(oc3c(C)c2oc1=O)CCCC4)C(=O)O | 88.9% (active)
86 | Cc1cc(C)nc(SCc2cn3c(C)cc(C)nc3n2)n1 | 102% (active)
87 | C=CCc1c(C)nc2cc(-c3ccccc3)[nH]n2c1=O | 56.1% (active)
88 | Cc1nn(-c2ccccc2)nc1C(=O)OCC(=O)N1CCCCC1C (stereo not drawn) | -2.48% (inactive)
89 | COc1ccc2c(c1OC)C(=O)N(c1ncn[nH]1)C2 | 85.2% (active)
90 | CC1(C(=O)NCc2ccc(F)c(F)c2)Cc2c(-c3ccc4c(c3)OCO4)ccnc2O1 (stereo not drawn) | 155% (active)
91 | CN(C(=O)COc1ccccc1)c1nnc(-c2ccncc2)s1 | 830% [above what the read-out allows, likely interference] (active)
92 | CCCc1cc(=O)oc2c(C)c(OCC(=O)N3CCC(C(=O)O)CC3)ccc12 | -5.02% (inactive)
93 | CCC(C)N(C(=O)COC(=O)C1C(C(=O)OC)=C(C)NC(C)=C1C(=O)OC)C1CCS(=O)(=O)C1 (stereo not drawn) | 172% (active)
